# Screens from PubChem BioAssay.
# SW480 rerep: DNA re-replication induction in SW480 cells. AID 624297. Potency, µM (highest dose often 46.1 µM), inactives show at the top dose re-replication activation, hits mostly activators. SW480 DNA re-replication, Hoechst DNA content imaging, 48 h. actives 1.8% (n = 340,000); note: potency is the fitted concentration of half-maximal effect; % of control where 0% means no effect; nearly all actives have a fitted effect of over 55% in size
#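 Image-based read-out: total Hoechst fluorescence of nuclei (405 nm excitation, 500-530 nm emission), with hits raising the fraction of high-intensity nuclei. SW480 colon cells incubated 48 hr with compounds at 37 C.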
# IL1B secr inh: inflammasome signaling inhibition, IL-1 beta readout; THP-1 LPS/ATP IL-1B secretion, AlphaLISA, 16 h; stronger effect = lower value; activity change, % at 57.5 µM; actives 4.7% (n = 360,000); AID 743279; in the data active = activity change below about -50%; inconclusive = mostly about -30% to -49%; note: % is set by controls: 0 for no effect and ±100 for the full control effect
#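 THP-1 cells pretreated 1 hr with compounds (up to 57.5 uM final), then stimulated with LPS (250 ng/mL final) plus ATP (1.25 mM final); secreted IL-1B measured by AlphaLISA after 16 hr, decreased signal indicating inhibition.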
# Gal4-VP16 FLuc: Gal4-VP16 reporter inhibition counter-screen. AID 2546. actives 3.5% (n = 310,000). Drosophila S2 Gal4-VP16 UAS-luciferase, luminescence, 20 h. Potency, µM (highest dose often 53.6 µM), inactives show at the highest dose activity, negative = inhibition, most hits filed as inhibitors;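 note: Gal4-VP16 expression switched on by copper sulfate through the metallothionein promoter; potency is the fitted concentration of half-maximal effect; % is set by controls: 0 for no effect and ±100 for the full control effect; nearly all actives have a fitted effect of over 50% in size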
# RORgamma inh: blocks mouse ROR gamma transcriptional activity | P51450 | Drosophila S2 Gal4-RORgamma UAS-luciferase reporter, 20 h | Potency, µM (doses to about 53.6 µM), without a hit: at the top dose activity change, negative = inhibition, most hits filed as inhibitors | actives 5.4% (n = 310,000); note: potency is the fitted concentration of half-maximal effect; % is set by controls: 0 for no effect and ±100 for the full control effect; nearly all actives have a fitted effect of over 60% in size
# Target sequence (P51450 whole entry, looked up, the tested form may be a part): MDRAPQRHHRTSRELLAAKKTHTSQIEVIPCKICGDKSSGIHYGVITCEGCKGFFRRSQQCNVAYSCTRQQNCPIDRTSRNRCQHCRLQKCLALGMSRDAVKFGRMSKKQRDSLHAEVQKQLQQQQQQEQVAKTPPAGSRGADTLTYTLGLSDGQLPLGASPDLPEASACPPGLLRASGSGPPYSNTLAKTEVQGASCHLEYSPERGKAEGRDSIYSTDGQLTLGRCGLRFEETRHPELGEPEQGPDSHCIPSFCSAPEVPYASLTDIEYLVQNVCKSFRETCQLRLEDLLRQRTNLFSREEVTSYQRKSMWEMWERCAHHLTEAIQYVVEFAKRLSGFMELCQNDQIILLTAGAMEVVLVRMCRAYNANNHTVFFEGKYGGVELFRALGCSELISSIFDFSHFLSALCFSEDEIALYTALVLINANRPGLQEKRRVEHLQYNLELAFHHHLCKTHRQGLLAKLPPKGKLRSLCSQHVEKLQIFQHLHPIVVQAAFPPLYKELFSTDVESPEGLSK
#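 Stably transfected Drosophila Schneider cells are the test system, with ROR gamma fused to Gal4 and luciferase under UAS control; luminescence is read after 20 hr of 700 uM copper sulfate induction at ambient temperature.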
# MCF10A rerep: induces DNA re-replication in MCF 10a normal breast cells; MCF 10A DNA re-replication, Hoechst nuclear intensity, 48 h; actives 2.9% (n = 350,000); Potency, µM (top dose mostly 46.1 µM), without a hit: top-dose activity, positive = re-replication, actives largely listed as activators; note: potency is the fitted concentration of half-maximal effect; % of control where 0% means no effect; nearly all actives have a fitted effect of over 50% in size
# Active calls of the source: *; i = inactive; ? = inconclusive; nt = no result given; [ ] = another dose, or the depositor's remark. Compounds with a hit are over-represented: about 11% of the library has one in this group of screens. Unless noted, calls come from the whole dose curve; as a rule, active = well fitted curve in the direction sought with a large enough effect; inconclusive = small, poorly fitted or top-dose-only effect, or another doubt; inactive = no such curve, though single readings can be large; an effect the other way counts as inactive or inconclusive.
SMILES,SW480 rerep,IL1B secr inh,Gal4-VP16 FLuc,RORgamma inh,MCF10A rerep
CN(C)c1ccc(C2CNC(c3ccc(Cl)c([N+](=O)[O-])c3)c3[nH]c4ccccc4c32)cc1 (centres undefined),14.6µM*,-25.2,3.0%,-5.5%,4.11µM*
COC(=O)c1ccccc1NC(=S)NC(=O)COc1ccccc1,3.5%,23.5,11.2µM*,5.62µM*,-2.1%
Cc1ccc2c(Br)cc(Br)c(O)c2n1,-1.6%,nt,0.708µM*,0.251µM*,18.8µM*
Cc1ccccc1NC(=O)Nc1cc(-c2ccccc2)nn1C,-10.3%,1.7,-6.9%,2.1%,-3.1%
COc1cccc(-c2nn(-c3ccccc3)cc2CN(C)Cc2c(C)nc3ccccn23)c1,2.6%,16.4,?,7.08µM*,10.9%
O=C(C1COc2ccccc2O1)N1CCN(c2ccc(F)cc2)CC1 (centres undefined),-4.0%,-20.3,2.6%,0.7%,-8.8%
COc1ccc(-c2noc(-c3ccccc3F)n2)cc1,3.4%,-1.2,?,?,2.5%
Nc1ccc2c(c1)C/C(=C/c1ccco1)C2=O,?,-69.6*,?,-29.0%,-0.3%
CCOC(=O)NC(C(Cl)(Cl)Cl)S(=O)(=O)c1ccccc1 (centres undefined),?,-86.6*,?,-42.0%,?
O=C(CSc1nnc(CNC(=O)c2ccco2)o1)Nc1ccc(F)cc1,-13.6%,2.4,-7.6%,-14.2%,-1.3%
CS(=O)(=O)N(CC(=O)N1CCN(Cc2ccccc2)CC1)c1ccccc1Br,?,-12.2,-13.4%,13.3%,-3.7%
COC(=O)C1=CC(C(=O)c2cccs2)=NN(c2ccc(OC)cc2)C1C(=O)OC (centres undefined),-71.9%,-69.1*,-7.7%,27.4%,?
CC(C)(C)c1cc(NC(=O)CCl)n(-c2ccccc2)n1,-93.3%,-93.2*,?,?,?
O=C(NCCSCc1ccc(Cl)cc1)c1cccs1,0.5%,-54.3*,1.9%,?,13.0%
O=C(Nc1cccc(/C=C/c2ccccn2)c1)c1ccc(-n2cncn2)c([N+](=O)[O-])c1,1.6%,-76.2*,nt,nt,?
COc1ccc(C(=O)NC(=S)NNC(=O)Cc2cccs2)cc1,-3.8%,19.9,?,6.31µM*,324.8%[0.0737 µM]
CC(C)C(C(=O)NC1=NCCS1)c1ccc(Cl)cc1 (centres undefined),8.3%,23.4,?,4.47µM*,-3.2%
Cc1ccc(-n2c(-c3ccccc3)cc(=O)nc2C)cc1,11.6%,15.6,1.2%,3.8%,5.5%
CC(OC(=O)c1oc2ccccc2c1COc1ccccc1)C(=O)NC(N)=O (centres undefined),2.1%,-61.5*,0.4%,-1.0%,?
C/C(=N\NC(=O)C12CCC(C)(C(=O)O1)C2(C)C)c1ccccc1O (centres undefined),3.66µM*,223.0,1.26µM*,0.708µM*,?
CCCOc1ccc(C(=O)NNC(=S)NC(=O)c2ccccc2[N+](=O)[O-])cc1,14.1%,52.5,20µM*,17.8µM*,17.2%
Cc1nc(N2CCOCC2)c2nc(-c3ccccc3)n(CCN(C)C)c2n1,nt,nt,-3.3%,13.4%,nt
CCOc1ccc(NC(=S)N(CCN2CCOCC2)Cc2cc3cc4c(cc3[nH]c2=O)OCCO4)cc1,-16.1%,-53.5*,1.2%,34.9%,4.8%
CCCCNc1nc(N(C)c2ccccc2)nc(-n2ccnc2)n1,?,0.0,?,10µM*,?
Cc1c(NC(=O)C(C)Oc2cccc(F)c2)c(=O)n(-c2ccccc2)n1C (centres undefined),23.1µM*,7.1,nt,nt,-5.2%
SMILES,SW480 rerep,IL1B secr inh,Gal4-VP16 FLuc,RORgamma inh,MCF10A rerep
Cc1ccccc1N1CCN(C(=O)NCc2cccc(Cl)c2)CC1,8.7%,-21.2,9.8%,?,?
O=C(CNC(c1ccccc1)c1ccccc1)NCc1ccccc1Cl,32.6%,-9.5,-12.6%,28.8%,7.7%
Cc1c(NC(=O)C(C)OC(=O)C23CC4CC(CC(Br)(C4)C2)C3)c(=O)n(-c2ccccc2)n1C (centres undefined),-31.5%,36.2,-7.9%,24.4%,1.46µM*
N#CC1=C(N)Oc2c(ccc3ccccc23)C1c1cccs1 (centres undefined),0.562µM*,54.7,11.2%,-8.5%,?
CC(CCc1ccccc1)NC(=O)COC(=O)c1cc(NS(=O)(=O)c2ccc(Cl)c([N+](=O)[O-])c2)ccc1O (centres undefined),10.6%,-97.7*,?,?,6.51µM*
CCCCn1nnnc1C(c1ccccc1)N1CCN(c2c(Cl)cncc2Cl)CC1 (centres undefined),nt,0.2,nt,nt,nt
CN1CCN(NC(=O)c2cc(-c3ccc(Br)s3)nc3ccccc23)CC1,?,?,-18.8%,-20.3%,23.1µM*
CCc1nc2ccccc2[nH]1,-3.6%,-9.5,16.7%,25.2%,-7.6%
CCN1CCN(C(=O)/C=C/c2ccc(C)o2)CC1,68.6%,21.2,?,-13.0%,-64.2%
CCCCCCN(C(=O)CCCCCN1C(=O)NC(C2CCCCC2)C(C(=O)OCc2ccccc2)=C1C)C(C(=O)NCCCC)c1ccc(OCC(=O)OC)c(C(=O)OC)c1 (centres undefined),nt,nt,-17.9%,-2.7%,nt
CN(C1CCCCC1)S(=O)(=O)c1ccc2c(c1)CCC(=O)N2,3.2%,13.0,nt,nt,7.6%
CCc1cc(-c2[nH]ncc2-c2ccc3c(c2)OCO3)c(O)cc1O,9.4%,-89.1*,-7.3%,-28.1%,-14.0%
CC(O)(c1cccnc1)c1nc(-c2cccc3cccnc23)cs1 (centres undefined),nt,7.4,nt,nt,nt
c1ccc2c(c1)CCN(C1=Nc3cccc4cccc1c34)C2,?,-91.0*,8.7%,?,8.2µM*
CCN(C[C@H]1N[C@@](CC)(C(=O)OC)[C@H]2C(=O)N(C)C(=O)[C@@H]12)S(=O)(=O)c1ccc(OC(F)(F)F)cc1,28.0%,8.0,nt,nt,-7.1%
O=C(NC1CCCC1)C1C(c2ccc(C(F)(F)F)cc2)=Nc2ccccc2N1C(=O)c1cccc(C(F)(F)F)c1 (centres undefined),nt,13.2,nt,nt,nt
CC(C)C[C@H](NC(=O)c1[nH]cnc1C(=O)N[C@@H](Cc1ccccc1)C(=O)OC(C)(C)C)C(=O)OC(C)(C)C,19.9%,-50.4*,11.2µM*,3.16µM*,?
COc1cccc(OCC(O)CN2CCN(CCN3C(=O)c4cccc5cccc(c45)C3=O)CC2)c1 (centres undefined),?,-80.7*,-19.0%,-24.7%,-39.1%
CN(CCOc1ccccc1)CC(=O)Nc1ccc(Cl)c(S(=O)(=O)N(C)C)c1,11.4%,-51.4*,-24.1%,-4.8%,14.1%
CCN(CC)C(=O)c1cc(C(C)(C)C)c(O)c(C(C)(C)C)c1,-4.5%,-11.5,-2.6%,10µM*,7.1%
O=C(N/N=C1/C[C@@H](O)[C@@H](O)[C@@H]2[C@@H]3C(=O)N(Cc4ccccc4)C(=O)[C@H]3CC[C@@H]12)OCc1ccccc1,nt,nt,-1.3%[10 µM],-8.6%[10 µM],nt
Fc1c(F)c(F)c(N/N=C/c2c[nH]c3ccccc23)c(F)c1F,9.8%,-87.2*,-14.2%,-14.2%,?
CN1CCN(S(=O)(=O)c2ccc(F)cc2)CC1,nt,-5.4,nt,nt,nt
CCn1c(C2CCN(Cc3ccccc3)CC2)n[nH]c1=S,1.6%,-9.8,-3.1%,-29.5%,7.8%
O=C(CN1CCN(Cc2ccccc2Cl)CC1)N/N=C/C=C\c1ccccc1[N+](=O)[O-],?,-9.7,0.159µM*,-45.4%,0.5%
CCCOc1cc(C)c(S(=O)(=O)NCc2cccs2)cc1C,-3.0%,0.0,nt,nt,?
